# From the supplement of paper PMC11732987, “Enantioselective OTUD7B fragment discovery through chemoproteomics screening and high-throughput optimisation” (Communications Chemistry, 2025)
# Values without a mark were called inactive.
# Assays:
# Assay in all cases: log2 ratio of Biotin-Ahx-Ub-VS probe labelling (fragment/DMSO); higher = less target engagement (more negative = stronger competition), active = hit call of the paper (q ≤ 0.05, log2 ratio ≤ -1)
# Conditions in all cases: compound concentration: 200 uM; treatment time: 3 h
# USP19 = biological target: T1, USP19 (UniProt O94966)
# T1 sequence (whole entry): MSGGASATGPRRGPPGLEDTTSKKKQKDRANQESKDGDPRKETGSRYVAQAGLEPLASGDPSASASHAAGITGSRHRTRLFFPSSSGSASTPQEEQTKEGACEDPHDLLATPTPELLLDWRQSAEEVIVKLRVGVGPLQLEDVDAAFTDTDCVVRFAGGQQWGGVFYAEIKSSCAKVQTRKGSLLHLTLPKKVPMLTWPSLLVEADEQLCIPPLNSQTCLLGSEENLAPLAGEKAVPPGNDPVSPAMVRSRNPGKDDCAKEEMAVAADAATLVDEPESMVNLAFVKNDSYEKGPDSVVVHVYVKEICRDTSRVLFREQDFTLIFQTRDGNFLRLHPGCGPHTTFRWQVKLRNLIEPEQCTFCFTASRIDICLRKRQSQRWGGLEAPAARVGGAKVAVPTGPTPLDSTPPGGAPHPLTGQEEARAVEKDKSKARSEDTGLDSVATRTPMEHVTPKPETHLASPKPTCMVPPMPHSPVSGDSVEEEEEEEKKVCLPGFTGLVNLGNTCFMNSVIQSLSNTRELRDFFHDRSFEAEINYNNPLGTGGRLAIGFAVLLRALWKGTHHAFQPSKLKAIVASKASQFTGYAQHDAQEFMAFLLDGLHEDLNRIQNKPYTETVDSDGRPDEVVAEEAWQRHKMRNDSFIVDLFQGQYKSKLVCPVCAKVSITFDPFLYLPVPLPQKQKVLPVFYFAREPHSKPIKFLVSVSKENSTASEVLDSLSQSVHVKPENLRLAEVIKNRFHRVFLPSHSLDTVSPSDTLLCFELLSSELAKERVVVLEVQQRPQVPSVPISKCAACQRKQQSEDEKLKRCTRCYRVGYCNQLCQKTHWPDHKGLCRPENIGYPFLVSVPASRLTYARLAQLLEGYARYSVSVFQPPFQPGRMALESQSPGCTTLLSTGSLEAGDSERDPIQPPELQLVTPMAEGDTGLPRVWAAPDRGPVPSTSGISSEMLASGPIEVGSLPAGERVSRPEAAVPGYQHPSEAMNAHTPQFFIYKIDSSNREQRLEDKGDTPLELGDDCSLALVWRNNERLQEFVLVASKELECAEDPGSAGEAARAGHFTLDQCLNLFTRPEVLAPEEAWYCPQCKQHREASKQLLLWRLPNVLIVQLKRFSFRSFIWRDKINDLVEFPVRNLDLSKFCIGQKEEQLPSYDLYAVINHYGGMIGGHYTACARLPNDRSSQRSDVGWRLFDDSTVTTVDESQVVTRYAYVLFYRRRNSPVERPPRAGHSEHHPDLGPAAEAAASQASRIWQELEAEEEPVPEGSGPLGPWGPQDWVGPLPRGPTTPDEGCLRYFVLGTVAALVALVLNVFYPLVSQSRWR
# Outline: (§1)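 Values give the average log2 ratio of fragment to vehicle, assessed by unpaired t-test on global-median-normalised Spectronaut label-free quantities. Proteins needed ≥2 unique peptides. HEK293T lysate (495 µg per sample) was treated in triplicate with fragment at 200 µM or vehicle for 3 h and then with Biotin-Ahx-Ub-VS at 0.5 µM final for 1 h. Labelled DUBs were NeutrAvidin-enriched, digested and run by diaPASEF LC-MS/MS.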
# USP22 = biological target: T2, USP22 (UniProt Q9UPT9)
# T2 sequence (whole entry): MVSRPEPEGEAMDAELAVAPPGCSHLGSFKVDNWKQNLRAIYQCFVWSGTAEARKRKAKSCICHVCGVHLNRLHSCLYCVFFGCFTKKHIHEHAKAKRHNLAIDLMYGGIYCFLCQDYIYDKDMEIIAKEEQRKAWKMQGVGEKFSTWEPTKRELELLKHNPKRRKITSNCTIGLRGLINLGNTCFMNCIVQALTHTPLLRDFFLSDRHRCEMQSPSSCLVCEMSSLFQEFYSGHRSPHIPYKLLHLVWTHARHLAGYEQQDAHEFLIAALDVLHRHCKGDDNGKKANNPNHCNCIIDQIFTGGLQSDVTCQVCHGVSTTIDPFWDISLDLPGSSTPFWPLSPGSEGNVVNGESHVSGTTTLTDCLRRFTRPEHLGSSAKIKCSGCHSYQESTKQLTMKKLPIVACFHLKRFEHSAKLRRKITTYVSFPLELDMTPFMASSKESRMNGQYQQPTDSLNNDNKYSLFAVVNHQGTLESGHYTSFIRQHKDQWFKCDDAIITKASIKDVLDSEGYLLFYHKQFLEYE
# Outline: as §1
# USP24 = USP24 (UniProt Q9UPU5)
# Sequence of USP24 (Q9UPU5 whole entry): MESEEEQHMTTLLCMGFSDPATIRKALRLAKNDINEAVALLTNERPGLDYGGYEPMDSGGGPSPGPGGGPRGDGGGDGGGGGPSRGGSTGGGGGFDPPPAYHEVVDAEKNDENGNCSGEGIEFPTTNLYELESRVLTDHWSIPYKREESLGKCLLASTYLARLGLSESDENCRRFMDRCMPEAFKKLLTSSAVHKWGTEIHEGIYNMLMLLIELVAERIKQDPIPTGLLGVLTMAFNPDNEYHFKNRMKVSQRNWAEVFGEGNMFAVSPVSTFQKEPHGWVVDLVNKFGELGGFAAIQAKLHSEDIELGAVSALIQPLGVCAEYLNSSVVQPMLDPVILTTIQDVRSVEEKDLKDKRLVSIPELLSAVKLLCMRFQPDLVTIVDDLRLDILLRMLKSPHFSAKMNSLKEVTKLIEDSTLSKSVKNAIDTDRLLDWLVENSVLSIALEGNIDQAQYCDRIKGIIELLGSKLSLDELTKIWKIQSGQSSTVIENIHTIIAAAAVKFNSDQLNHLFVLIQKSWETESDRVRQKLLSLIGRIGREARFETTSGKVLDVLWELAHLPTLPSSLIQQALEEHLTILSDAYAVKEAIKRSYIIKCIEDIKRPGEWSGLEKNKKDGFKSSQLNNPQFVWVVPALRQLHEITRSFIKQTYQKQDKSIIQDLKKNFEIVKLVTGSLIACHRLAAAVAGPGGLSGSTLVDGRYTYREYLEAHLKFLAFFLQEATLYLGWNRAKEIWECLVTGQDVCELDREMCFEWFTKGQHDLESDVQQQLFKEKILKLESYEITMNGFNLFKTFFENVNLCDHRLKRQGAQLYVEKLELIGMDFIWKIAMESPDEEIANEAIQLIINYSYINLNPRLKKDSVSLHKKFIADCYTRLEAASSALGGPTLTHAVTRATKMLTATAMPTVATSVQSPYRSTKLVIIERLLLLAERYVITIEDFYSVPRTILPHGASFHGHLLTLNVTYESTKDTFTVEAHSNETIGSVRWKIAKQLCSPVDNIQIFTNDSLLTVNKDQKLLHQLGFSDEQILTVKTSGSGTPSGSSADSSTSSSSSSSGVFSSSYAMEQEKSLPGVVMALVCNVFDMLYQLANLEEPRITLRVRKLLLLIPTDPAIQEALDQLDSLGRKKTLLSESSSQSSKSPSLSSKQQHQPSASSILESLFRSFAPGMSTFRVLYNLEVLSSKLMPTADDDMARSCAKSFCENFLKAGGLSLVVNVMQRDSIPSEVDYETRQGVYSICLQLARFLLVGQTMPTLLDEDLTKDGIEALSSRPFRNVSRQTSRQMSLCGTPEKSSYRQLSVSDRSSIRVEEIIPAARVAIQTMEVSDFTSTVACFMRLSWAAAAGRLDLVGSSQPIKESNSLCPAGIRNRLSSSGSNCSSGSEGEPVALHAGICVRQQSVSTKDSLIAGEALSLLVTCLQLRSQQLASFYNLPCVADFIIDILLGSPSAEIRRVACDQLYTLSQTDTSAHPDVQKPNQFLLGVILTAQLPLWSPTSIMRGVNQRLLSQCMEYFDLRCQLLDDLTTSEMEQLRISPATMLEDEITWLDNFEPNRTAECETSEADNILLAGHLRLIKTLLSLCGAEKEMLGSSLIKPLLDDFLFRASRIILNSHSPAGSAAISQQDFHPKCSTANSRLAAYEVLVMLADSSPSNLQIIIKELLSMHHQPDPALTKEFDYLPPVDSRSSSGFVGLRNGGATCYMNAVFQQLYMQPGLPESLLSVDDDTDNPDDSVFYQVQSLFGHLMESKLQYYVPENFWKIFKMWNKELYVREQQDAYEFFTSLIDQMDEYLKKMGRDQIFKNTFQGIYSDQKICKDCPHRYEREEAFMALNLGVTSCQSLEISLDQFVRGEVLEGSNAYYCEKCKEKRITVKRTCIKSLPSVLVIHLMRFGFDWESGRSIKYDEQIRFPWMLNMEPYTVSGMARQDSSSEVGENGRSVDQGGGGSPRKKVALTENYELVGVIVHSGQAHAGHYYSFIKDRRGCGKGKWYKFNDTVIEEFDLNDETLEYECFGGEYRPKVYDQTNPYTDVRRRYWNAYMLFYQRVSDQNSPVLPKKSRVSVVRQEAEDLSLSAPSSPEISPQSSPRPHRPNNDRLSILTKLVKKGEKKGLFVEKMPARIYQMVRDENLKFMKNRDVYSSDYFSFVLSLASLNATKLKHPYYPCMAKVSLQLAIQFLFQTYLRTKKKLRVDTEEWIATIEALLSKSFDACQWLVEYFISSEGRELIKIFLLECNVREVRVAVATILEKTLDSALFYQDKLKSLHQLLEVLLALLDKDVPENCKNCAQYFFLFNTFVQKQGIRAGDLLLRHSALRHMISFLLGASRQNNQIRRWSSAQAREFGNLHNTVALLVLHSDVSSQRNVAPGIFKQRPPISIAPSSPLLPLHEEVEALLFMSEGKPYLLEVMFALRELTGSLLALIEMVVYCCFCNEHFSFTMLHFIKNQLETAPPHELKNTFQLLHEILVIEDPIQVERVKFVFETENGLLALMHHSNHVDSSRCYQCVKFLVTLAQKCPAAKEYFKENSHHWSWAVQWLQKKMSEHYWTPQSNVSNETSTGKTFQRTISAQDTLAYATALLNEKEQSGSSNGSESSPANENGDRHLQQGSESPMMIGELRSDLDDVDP
# Outline: as §1
# USP25 = biological target: T3, USP25 (UniProt Q9UHP3)
# T3 sequence (whole entry): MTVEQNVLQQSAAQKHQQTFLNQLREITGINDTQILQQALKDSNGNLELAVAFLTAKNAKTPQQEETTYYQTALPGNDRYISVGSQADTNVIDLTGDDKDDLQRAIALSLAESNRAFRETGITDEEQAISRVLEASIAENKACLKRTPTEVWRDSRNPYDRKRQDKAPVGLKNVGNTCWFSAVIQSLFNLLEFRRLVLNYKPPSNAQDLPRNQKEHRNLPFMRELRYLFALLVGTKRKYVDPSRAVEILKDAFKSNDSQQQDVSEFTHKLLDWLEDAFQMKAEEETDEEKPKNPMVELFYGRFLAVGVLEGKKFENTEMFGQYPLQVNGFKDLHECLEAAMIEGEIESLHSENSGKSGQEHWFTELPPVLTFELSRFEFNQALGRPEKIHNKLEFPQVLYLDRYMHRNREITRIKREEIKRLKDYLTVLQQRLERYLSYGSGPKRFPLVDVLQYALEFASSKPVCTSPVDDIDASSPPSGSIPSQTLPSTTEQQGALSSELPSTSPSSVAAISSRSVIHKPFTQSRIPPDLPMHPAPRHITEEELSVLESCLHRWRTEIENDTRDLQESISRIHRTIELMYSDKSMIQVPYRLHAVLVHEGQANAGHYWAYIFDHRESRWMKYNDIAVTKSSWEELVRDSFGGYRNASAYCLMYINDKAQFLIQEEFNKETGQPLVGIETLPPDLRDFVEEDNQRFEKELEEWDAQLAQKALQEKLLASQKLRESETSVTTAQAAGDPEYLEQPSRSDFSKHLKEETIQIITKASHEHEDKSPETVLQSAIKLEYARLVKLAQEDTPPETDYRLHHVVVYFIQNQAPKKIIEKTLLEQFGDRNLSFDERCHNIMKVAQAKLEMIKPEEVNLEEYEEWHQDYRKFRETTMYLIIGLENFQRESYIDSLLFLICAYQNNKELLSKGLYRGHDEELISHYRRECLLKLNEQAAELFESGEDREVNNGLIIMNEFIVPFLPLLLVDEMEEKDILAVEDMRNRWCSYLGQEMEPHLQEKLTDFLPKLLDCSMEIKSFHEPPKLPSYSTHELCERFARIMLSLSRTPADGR
# Outline: as §1
# USP28 = biological target: T4, USP28 (UniProt Q96RU2)
# T4 sequence (whole entry): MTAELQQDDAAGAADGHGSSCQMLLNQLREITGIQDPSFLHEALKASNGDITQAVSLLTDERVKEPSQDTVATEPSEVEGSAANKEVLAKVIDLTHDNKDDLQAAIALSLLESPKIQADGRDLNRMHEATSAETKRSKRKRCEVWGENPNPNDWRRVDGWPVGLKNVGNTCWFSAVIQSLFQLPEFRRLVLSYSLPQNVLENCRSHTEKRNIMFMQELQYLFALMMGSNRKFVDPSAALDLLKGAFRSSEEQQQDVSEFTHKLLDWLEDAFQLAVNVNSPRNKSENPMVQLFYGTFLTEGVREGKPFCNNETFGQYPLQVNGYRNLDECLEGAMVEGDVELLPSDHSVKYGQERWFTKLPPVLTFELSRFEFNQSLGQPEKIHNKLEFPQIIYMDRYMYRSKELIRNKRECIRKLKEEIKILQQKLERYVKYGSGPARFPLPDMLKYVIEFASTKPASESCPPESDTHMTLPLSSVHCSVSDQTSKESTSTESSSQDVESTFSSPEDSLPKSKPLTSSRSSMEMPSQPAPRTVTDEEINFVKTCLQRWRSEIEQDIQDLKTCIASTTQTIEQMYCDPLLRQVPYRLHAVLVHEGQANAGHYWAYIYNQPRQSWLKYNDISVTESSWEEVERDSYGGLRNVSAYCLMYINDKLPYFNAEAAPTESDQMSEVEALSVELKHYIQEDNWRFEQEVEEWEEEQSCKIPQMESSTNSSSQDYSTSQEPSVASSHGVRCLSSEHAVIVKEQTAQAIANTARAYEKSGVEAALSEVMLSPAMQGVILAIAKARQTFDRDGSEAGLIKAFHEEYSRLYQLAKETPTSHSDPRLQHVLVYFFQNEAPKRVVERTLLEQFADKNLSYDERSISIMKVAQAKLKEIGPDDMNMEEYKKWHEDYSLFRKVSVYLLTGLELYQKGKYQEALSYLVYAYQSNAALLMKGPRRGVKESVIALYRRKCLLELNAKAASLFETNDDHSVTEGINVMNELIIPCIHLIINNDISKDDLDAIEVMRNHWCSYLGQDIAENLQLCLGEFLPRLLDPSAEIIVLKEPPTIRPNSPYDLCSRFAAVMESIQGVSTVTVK
# Outline: as §1
smiles,measurement,setting,value
N#Cc1ccccc1N1CCN(C(=O)CCl)CC1,log2 ratio of Biotin-Ahx-Ub-VS probe labelling,USP19,-0.813
same,log2 ratio of Biotin-Ahx-Ub-VS probe labelling,USP22,0.0569
same,log2 ratio of Biotin-Ahx-Ub-VS probe labelling,USP24,-1.15 (active)
same,log2 ratio of Biotin-Ahx-Ub-VS probe labelling,USP25,-0.657
same,log2 ratio of Biotin-Ahx-Ub-VS probe labelling,USP28,-1.05
